# The list is not random: actives were taken first. Their share in the collection is about 4.5%.
# HTT promoter inh: Primary qHTS for Identification of Small Molecule Inhibitors of Huntingtin Promoter Activity. HEK293 HTT promoter firefly luciferase reporter, 24 h. actives 0.93% (n = 48,000). Potency, µM (titrated, usually from 57.5 µM), inactives show at the top dose activity change, negative = inhibition, actives largely listed as inhibitors; also: potency is read from the fitted curve at half-maximal effect; nearly all actives have a fitted effect of over 50% in size
#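 HEK293 cells carrying firefly luciferase reporters were seeded at 2,500 per well in Opti-MEM and cultured for 24 h. They were then treated with compounds at up to 57.5 uM final for 24 h at 37 degrees C before Dual-Glo luminescence readout.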
# NTMT1 inh: Primary qHTS for Inhibitors of N-terminal methyltransferase 1 (NTMT1): MTaseGlo Assay; NTMT1 MTase-Glo SAH luminescence, purified enzyme; Potency, µM (doses to about 114 µM), inactives show at the highest dose activity change, negative = inhibition, most hits filed as inhibitors; actives 2.5% (n = 59,000); AID 1645870, 2021;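 also: potency is read from the fitted curve at half-maximal effect; plate controls were DMSO vehicle for no effect and no enzyme for full effect; nearly all actives have a fitted effect of over 65% in size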
# Target sequence (Q9BV86 whole entry, looked up): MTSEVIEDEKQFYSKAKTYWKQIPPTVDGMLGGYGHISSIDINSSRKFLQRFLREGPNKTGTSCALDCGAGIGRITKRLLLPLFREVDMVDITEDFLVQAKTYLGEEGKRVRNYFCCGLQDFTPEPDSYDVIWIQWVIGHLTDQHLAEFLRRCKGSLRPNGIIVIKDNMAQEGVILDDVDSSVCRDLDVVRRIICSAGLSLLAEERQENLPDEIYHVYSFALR
# GPR32 ag: qHTS for Agonists of Human Resolvin D1 Receptor DRV1 | CHO-K1 GPR32 beta-arrestin PathHunter luminescence, 90 min; zero percent set by DMSO-only wells | actives 2.5% (n = 48,000) | activation, % at 76.9 µM | Probable G-protein coupled receptor 32 (Homo sapiens), O75388;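 active = activation of at least 60% and not above a set upper limit, about 1 call in 100 departs from these limits; inconclusive = activation of 40% to 60%, or above that upper limit; inactive = activation under 40%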; also: 0% is about no effect
# Target sequence (O75388 whole entry, looked up): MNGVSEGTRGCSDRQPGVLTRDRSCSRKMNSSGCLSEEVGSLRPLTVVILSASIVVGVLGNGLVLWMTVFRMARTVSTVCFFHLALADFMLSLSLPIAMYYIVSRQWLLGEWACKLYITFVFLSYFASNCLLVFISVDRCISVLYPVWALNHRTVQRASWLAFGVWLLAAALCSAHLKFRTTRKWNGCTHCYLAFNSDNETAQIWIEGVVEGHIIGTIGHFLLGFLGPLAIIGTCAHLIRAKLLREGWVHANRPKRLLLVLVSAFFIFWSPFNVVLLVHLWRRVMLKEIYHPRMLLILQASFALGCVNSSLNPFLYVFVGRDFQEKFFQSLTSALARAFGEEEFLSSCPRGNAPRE
#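 Agonism was scored as beta-arrestin recruitment to ProLink-fused GPR32 in stably transfected CHO-K1 cells, giving a chemiluminescent beta-Gal signal; compounds were incubated 90 min at 37 °C.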
# OvCa metastasis: Primary qHTS assay for Inhibitors of ovarian cancer metastasis using an organotypic tumor microenvironment (TME) model | AID 1963576, 2024 | Potency, µM (titrated, usually from 45.8 µM), inactives show at the highest dose activity change, negative = inhibition, usual class: inhibitors | SKOV3ip1-GFP adhesion/invasion on 3D omental model, fluorescence | actives 0.1% (n = 46,000);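 also: potency is read from the fitted curve at half-maximal effect; plate controls were DMSO wells for no effect and tomatine positive control wells for full effect; nearly all actives have a fitted effect of over 65% in size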
#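 Adhesion/invasion was scored as fixed GFP-labeled SKOV3ip1 cell counts (488/509 nm), normalized to DMSO and tomatine controls. Cancer cells in serum-free medium, with four compound doses (0.36-46 umol/L), sat 2 hr at RT then 16 hr at 37 C on a 48 hr fibroblast/mesothelial/ECM culture.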
# HTT-AS act: Primary qHTS for Identification of Small Molecule Activators of Huntingtin-Antisense Promoter Activity. HEK293 HTT-AS promoter firefly luciferase reporter, 24 h; response scale: percent change from vehicle, -100% = no light. Potency, µM (series often up to 57.5 µM), for inactives: top-dose activity change, positive = activation, most hits filed as activators. actives 0.24% (n = 48,000). AID 1508624, 2021; also: potency is read from the fitted curve at half-maximal effect; nearly all actives have a fitted effect of over 55% in size
#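 Luminescence was read after Dual-Glo reagent and a 10 min room-temperature incubation. Values were normalized to vehicle (0% activity) and zero RLU (-100% activity). Reporter HEK293 cells had been exposed to compounds (up to 57.5 uM final) for 24 h.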
# An asterisk follows results filed as active; i = inactive; ? = inconclusive; nt = no result given; ! = not active in a repeat; [ ] = another dose, or the depositor's remark. Unless noted, calls follow the shape of the dose curve; as a rule, active = well fitted curve in the direction sought with a large enough effect; inconclusive = small, poorly fitted or top-dose-only effect, or another doubt; inactive = no such curve, though single readings can be large; an effect the other way counts as inactive or inconclusive.
SMILES,HTT promoter inh,NTMT1 inh,GPR32 ag,OvCa metastasis,HTT-AS act
CN1CCc2cc(NC(=O)Nc3cccnc3)ccc21,nt,nt,0.9,nt,nt
CC(=O)c1ccc(N2CCN(C(=O)CCC(=O)Nc3ccc4nc(N5CCCCC5)cc(C)c4c3)CC2)cc1,?,?,18.3,26.5%,6.7%
Cc1ccc(C(=O)CSc2nc(C)cc(C)c2C(=O)Nc2cccc(C)c2)cc1,?,50.1µM*,-25.8,-0.2%,-14.2%
COc1ccc(-c2cc(=O)n3[nH]cnc3n2)cc1,15.0%,-1.9%,-1.7,-2.5%,24.2%
CCOc1ccc(NC(=O)Nc2cc3c(cc2N2CCCCC2)n(C)c(=O)n3C)cc1,?,?,107.0*,8.6%,-37.3%
CC1=C(/C=C/C(C)=C/C=C/C(C)=C/C(=O)Nc2ccc(O)cc2)C(C)(C)CCC1,-17.4%,10.8%,84.2*!,nt,-27.1%
CCOc1ccc(NS(=O)(=O)c2ccc3[nH]c4c(c3c2)CCCC4)cc1,-3.8%,?,48.6,-2.1%,-27.8%
CC(C)(Sc1ccc(CCN(CCCCC2CCCCC2)C(=O)NC2CCCCC2)cc1)C(=O)O,-2.0%,31.6µM*!,-6.1,10.8%,-2.8%
CCCn1c(-c2ccc(F)cc2)nc2c(N3CCCN(Cc4ccccc4)CC3)nc(C)nc21,nt,-13.4%,nt,nt,nt
Cc1cc(C)c(OCC(=O)N(Cc2cccc(F)c2)Cc2ccco2)c(C)c1,-26.9%,12.2%,-23.9,4.0%,-32.1%
CCCN(Cc1cccs1)C(=O)Nc1ccc(OCC)cc1,83.6%,?,-14.3,-1.4%,?
Cc1nc2c3ccccc3nc(NNC(=O)CCC(=O)N3CCN(c4ccc(F)cc4)CC3)n2n1,-20.1%,2.3%,-36.1,0.1%,-15.9%
Cc1ccccc1Nc1c(-c2cc(Br)ccc2F)nc2ccccn12,-0.7%,12.7%,-34.4,i,-15.9%
COc1ccc(Nc2c3c(nc4ccc(NC(=O)/C=C/c5cc(OC)c(OC)c(OC)c5)cc24)CCCC3)cc1OC,31.6µM*,3.2%,-10.1,-8.8%,-76.5%
Cc1cccc(N2CCN(C(=O)c3cc4c(=O)[nH]c5ccc(C)cc5c4s3)CC2C)c1 (stereo not given),12.6µM*,?,-2.6,3.2%,-68.2%
C[C@]12CC[C@@H]3c4ccc(O)cc4CC[C@H]3[C@@H]1CC[C@@H]2O,nt,?,-9.0,nt,nt
C[N+](C)(CCOc1ccccc1)Cc1cccs1,5.0%,14.1µM*,-0.7,nt,-7.5%
COc1cc(C(=O)NCC(c2ccc(N(C)C)cc2)N2CCc3ccccc32)cc(OC)c1OC (stereo not given),-21.5%,3.7%,-29.6,7.5%,-27.1%
C[C@H]1O[C@@H](n2cc(F)c(=O)[nH]c2=O)[C@H](O)[C@@H]1O,6.0%,2.2%,-5.1,nt,-10.0%
Cc1ccccc1OCC(=O)Nc1ccc2nc(SCC(N)=O)sc2c1,1.6%,-22.6%,?,-6.8%,?
COc1ccccc1C(=O)OCc1cc(=O)n2c(C)csc2n1,58.6%,-18.4%,36.6,1.6%,11.2µM*
COc1ccc(/C=C/C(=O)Nc2ccc3nc4c(c(Nc5ccccc5OC)c3c2)CCCC4)cc1,?,10.3%,-22.7,1.26µM*,-94.2%
O=S(=O)(Nc1c(F)cccc1F)c1ccc2c(c1)OCCO2,-4.3%,3.3%,-3.0,-7.7%,-10.1%
O=C(Nc1ccc(Cl)cc1F)c1oc(=O)c2ccccc2c1-c1ccccc1,-16.4%,-0.4%,-8.7,-8.1%,-22.6%
COc1ccc(-c2cc(=O)c3c(O)cc(O)cc3o2)cc1O,1.8%,?,nt,2.9%,15.3%
SMILES,HTT promoter inh,NTMT1 inh,GPR32 ag,OvCa metastasis,HTT-AS act
CCOc1ccc(NC(=O)C(=O)NCCc2csc(-c3ccc(F)cc3)n2)cc1,-8.4%,?,-3.9,i,-2.3%
O=C(Nc1ccc2nc(SCC(=O)N3CCCC3)sc2c1)c1cccc(F)c1,-7.0%,89.1µM*,-6.4,?,-17.9%
Cc1ccc(CNC(=O)c2cc3c(s2)-c2ccc(Cl)cc2SC3)cc1,-11.7%,4.5%,105.9*,-4.2%,-9.2%
CCOC(=O)c1cccc(NC(=O)C2CCN(c3nnc(C)c4c(C)n(-c5ccccc5)nc34)CC2)c1,-9.9%,-3.7%,7.9,-8.4%,-5.0%
CCOc1ccccc1NC(=O)c1c(NCc2ccc(C)o2)sc2c1CCCCC2,-5.6%,25.1µM*,-13.7,0.7%,-12.1%
CCN(Cc1ccccc1)C(=O)c1cc2c(=O)[nH]c3ccc(C)cc3c2s1,-2.5%,89.1µM*,-5.9,-0.9%,-21.9%
COc1cccc(NC(=O)CSc2nc3ccc(NC(=O)c4cccs4)cc3s2)c1,-6.6%,8.8%,95.0*,5.1%,-14.8%
CCCCOc1ccc(C(=O)N2CCC(c3nc4ccccc4o3)CC2)cc1,?,-9.7%,-11.1,-23.0%,-22.6%
CCc1ccccc1NC(=O)Nc1c(C)n(C)n(-c2ccccc2)c1=O,-15.1%,7.1%,-12.6,-0.5%,4.3%
CCOC(=O)c1c(NC(=O)c2ccccc2C)sc2c1CCCC2,-16.2%,89.1µM*,-7.2,i,-17.4%
Cc1nc(-c2cccc(F)c2)sc1CCNC(=O)Cc1ccc(F)cc1,-44.4%,?,88.1*,i,-29.7%
CCN(CC)c1cc2c(cc1F)c(=O)c(S(=O)(=O)c1ccccc1)cn2Cc1ccccc1,?,-0.2%,-20.9,i,-22.8%
COC(=O)C1=C(c2ccccc2)c2ccccc2S(=O)(=O)N1CC(=O)Nc1cccc(C(C)=O)c1,-36.0%,79.4µM*,-2.2,9.8%,-36.2%
O=C(O)c1ccc(-n2cccc2/C=C2\SC(=O)N(Cc3ccccc3Cl)C2=O)cc1,nt,50.1µM*,nt,nt,nt
Cn1c(=O)n(C)c2cc(N3CCCC3)c(NC(=O)Nc3ccccc3)cc21,10.7%,?,39.5,-5.0%,3.7%
Cc1cccc(N2CCN(C(=O)Nc3ccc(F)cc3)CC2C)c1 (stereo not given),-11.0%,6.5%,63.3*,10.2%,-11.2%
Cc1ccc(NC(=O)C2CCCN(S(=O)(=O)c3c(C)n[nH]c3C)C2)cc1Cl (stereo not given),?,?,41.1,i,-44.5%
O=C(Cn1nc(-c2ccc(F)cc2)ccc1=O)NCCc1ccccc1,nt,79.4µM*,nt,nt,nt
CC(C)(C)c1ccc(/C=C/C(=O)Nc2ccc(S(N)(=O)=O)cc2)cc1,?,6.4%,94.2*,-13.9%,-40.6%
Cc1ccc(Cn2c(=O)n(-c3ccccc3)c(=O)c3ccc(C(=O)NCc4ccco4)cc32)cc1,-26.3%,46.1%,-9.0,-14.8%,-19.5%
CCCCN(CCCC)c1nc(-c2ccccc2)nc2ccccc12,-23.3%,?,110.4*,-16.8%,-29.9%
COc1ccc(C(=O)CSc2nc(C)cc(C)c2C(=O)Nc2ccccc2C)cc1,-27.3%,2.82µM*,-20.8,-6.7%,-6.2%
CC(=O)Nc1nonc1-c1nnc(SCc2cccc(Br)c2)n1C,-15.5%,?,-6.6,2.9%,-13.3%
